Assay results published in the supplement of paper PMC13380429.

Tested on: Vero E6 infected with SARS-CoV-2
Test: inhibition of SARS-CoV-2 cytopathic effect; higher = more antiviral protection, active = above 15
Details: 48 h

Measured: inhibition of SARS-CoV-2 cytopathic effect

CS(=O)(=O)c1ccc([C@@H](O)[C@@H](CO)NC(=O)C(Cl)Cl)cc1 [thiamphenicol]
inactive: 1 nM -1.6% | 8.33 nM -2.5% | 100 nM -3.22% | 833.33 nM -3.59% | 10000 nM -2.23%

CCOC(=O)c1ncn2c1[C@@H]1CCCN1C(=O)c1cc(OC)ccc1-2
inactive: 1 nM -0.88% | 8.33 nM 0.22% | 100 nM 0.35% | 833.33 nM -0.77% | 10000 nM 0.55%

COC(=O)Nc1nc2cc(SC(C)C)ccc2[nH]1 [methiazole]
inactive: 1 nM 0.45% | 8.33 nM 0.55% | 100 nM 2.08% | 833.33 nM 2.73% | 10000 nM -1.24%

C=CC(=O)N1CCC(Oc2cc3c(Nc4ccc(Cl)c(Cl)c4F)ncnc3cc2OC)CC1 [poziotinib]
inactive: 1 nM -7.08% | 8.33 nM -14.9% | 100 nM -15.1% | 833.33 nM -17.3% | 10000 nM -15.7%

C[C@H]1C[C@@H]2[C@H]([C@@H](O)C[C@@]3(C)[C@H]2CC[C@]3(O)C(=O)COC(=O)CCC(=O)O)[C@@]2(C)C=CC(=O)C=C12 [methylprednisolone-sodium-succinate]
inactive: 1 nM -0.2% | 8.33 nM 2.8% | 100 nM 0.5% | 833.33 nM -0.11% | 10000 nM -2.89%

OB1OCc2cc(Cl)ccc21
inactive: 1 nM 1.12% | 8.33 nM 2.29% | 100 nM 2.68% | 833.33 nM 2.33% | 10000 nM 1.07%

Cn1c(=O)c2[nH]cnc2n(C)c1=O [aminophylline]
inactive: 1 nM -0.89% | 8.33 nM -0.66% | 100 nM -1.42% | 833.33 nM -0.87% | 10000 nM -0.09%
